TDP-43 yeast inh = inhibitors of TDP-43 toxicity in yeast | TDP-43 expressing yeast growth rescue, BacTiter-Glo, 24 h | Potency, µM (highest dose often 46.1 µM), inactives show at the highest dose growth rescue (activation), most hits filed as activators | 410,000 tested, 1.8% active | AID 652104; note: % of control where 0% means no effect; nearly all actives have a fitted effect of over 50% in size
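Cell-based yeast growth screen: TDP-43 expression induced in galactose, inoculum OD600=0.02 after raffinose pregrowth to mid-log. Read-out BacTiter-Glo luminescence at 24 hr, 30 deg C; inhibition of toxicity seen as signal increase.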
BCR signal inh = blocks chronic active B-cell receptor signaling; ABC-DLBCL IkBa-CBG/CBR reporter, luminescence ratio, 4 h; Potency, µM (series often up to 46.1 µM), for inactives: at the top dose activity change, negative = inhibition, hits mostly inhibitors; 340,000 tested, 0.05% active; AID 493014; active = well fitted inhibition curve with a large enough effect in the signal ratio, with a control signal flat, not every such curve was filed as active; inconclusive = small, poorly fitted or top-dose-only effect, or effect the other way, or a change in a side signal; the % refers to the signal ratio;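 note: plate controls were basal doxycycline-induced cells for no effect and cells given 10 µM MG132 for full effect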
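Cell line TMD8 (human ABC DLBCL), stably expressing tet-inducible CBG68-IkBa fusion and CBR; IMDM/0.5% FBS; cpd up to 46 uM; dox induction, 4 h, 37C/5% CO2; dual luminescence; green/red ratio; MG132 control.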
aSyn yeast inh = alpha-synuclein toxicity inhibition in yeast | Yeast expressing alpha-synuclein, growth rescue, BacTiter-Glo, 24 h | Potency, µM (titrated, usually from 46.1 µM), for inactives: top-dose growth rescue (activation), actives largely listed as activators | 370,000 tested, 0.14% active | AID 652106; note: % of control where 0% means no effect; nearly all actives have a fitted effect of over 65% in size
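Screening used galactose-induced yeast with toxic alpha-synuclein levels, exposed to compound for 24 hr at 30 deg C. Cell growth, read with BacTiter-Glo luminescence, gave the measured signal.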
Abeta rescue = A-beta toxicity reversal in yeast; yeast expressing A-beta42, growth rescue, OD600, 48 h; response scale: 0% DMSO, 100% iron-clioquinol control; Potency, µM (highest dose often 46.1 µM), hits mostly activators; 410,000 tested, 0.063% active; note: nearly all actives have a fitted effect of over 55% in size
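Yeast growth medium received pinned compounds, then yeast cells expressing toxic A-beta were added; plates incubated at 30 C for 48 hr. Growth read as absorbance at 600 nm, normalized to DMSO and equimolar FeCl3 plus clioquinol controls.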
FUS yeast rescue = rescues growth of FUS-expressing yeast; AID 1347120; S. cerevisiae FUS-expressing, growth rescue, OD600, 24 h; 390,000 tested, 0.24% active; Potency, µM (doses to about 76.6 µM), usual class: activators;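 note: plate controls were DMSO vehicle for no effect and reference control for full effect; nearly all actives have a fitted effect of over 55% in size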
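FUS-expressing yeast, raffinose-pregrown, induced in 2% galactose minimal medium at OD 0.005; compounds in a dilution series, 24hr at 30C. Growth restoration read as absorbance at 600 nm. CP55940 positive control, DMSO negative.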
uPA surface inh = blocks generation of uPA at the cell surface | Potency, µM (highest dose often 38.3 µM), without a hit: at the top dose activity change, negative = inhibition, usual class: inhibitors | AID 540303 | 330,000 tested, 0.31% active | cell surface uPA generation assay, qHTS; active = well fitted inhibition curve with a large enough effect; inconclusive = small, poorly fitted or top-dose-only effect; inactive = no such curve, though single readings can be large or run the other way; tested in mouse RAW 264.7 cells; note: % is set by controls: 0 for no effect and ±100 for the full control effect; nearly all actives have a fitted effect of over 55% in size
An asterisk follows results filed as active; i = inactive; ? = inconclusive; . = not tested or not shown. An excerpt weighted towards active compounds, which were near 2.3% of everything screened. Unless noted, calls come from the whole dose curve; as a rule, active = well fitted curve in the direction sought with a large enough effect; inconclusive = small, poorly fitted or top-dose-only effect, or another doubt; inactive = no such curve, though single readings can be large; an effect the other way counts as inactive or inconclusive. Potency is the fitted concentration of half-maximal effect.

SMILES	TDP-43 yeast inh	BCR signal inh	aSyn yeast inh	Abeta rescue	FUS yeast rescue	uPA surface inh
COc1cc(C(Nc2ccc3c(c2)OCO3)C(=O)NC2CCCCC2)cc(OC)c1OC (stereo unspecified)	-3%	?	0%	i	18µM*	1%
COC(=O)C1=C(C)N(c2ccc(C(=O)OC)cc2)C(=O)C1	12%	5%	11%	i	i	1%
Cc1csc(NC(=O)Cc2ccc(Br)cc2)n1	10µM*	?	-11%	i	i	3%
N#Cc1c(C(F)(F)F)cc(-c2cccs2)nc1SCc1ccc(F)cc1	-1%	.	.	i	i	.
Clc1ccc(Oc2nnnn2-c2ccccc2)cc1	11µM*	0%	-3%	i	i	-7%
O=C(CCn1c(=O)sc2ccccc21)Nc1nc2ccccc2s1	28µM*	?	12%	i	i	7%
Cc1ccccc1OCCOC(=O)c1c(-c2ccccc2)noc1C	-1%	?	1%	i	i	-1%
Cn1c(=O)c2ncn(CC(=O)Nc3cc(C(F)(F)F)ccc3N3CCOCC3)c2n(C)c1=O	-10%	-9%	1%	i	i	.
Nc1cc(=O)nc(SCC(=O)N(C2CCCCC2)C2CCCCC2)n1-c1ccccc1	-14%	3%	-4%	i	28µM*	.
Cc1ccc(C)c(NC(=O)c2cc(-c3ccccc3)nn2-c2ccccc2)c1	-8%	10%	-24%	i	i	-4%
O=[N+]([O-])CC(c1ccc(F)cc1)c1c[nH]c2ccccc12 (stereo unspecified)	18µM*	-1%	?	?	i	?
CO[C@H]1CC[C@@]2(C)[C@@H](CC[C@@H]3[C@@H]2CC[C@@]2(C)[C@H]3C[C@H](C(=O)O)O[C@]23CCCO3)C1	16µM*	-5%	22%	i	i	2%
COc1ccc(CCNc2cc(C)nc3c(-c4ccccc4)cnn23)cc1OC	-18%	?	-8%	i	?	7%
NC(=O)NOCc1ccc(Cl)cc1Cl	20%	-9%	0%	i	i	-2%
Cn1cc(C(CO)Cc2ccccc2)c2ccccc21 (stereo unspecified)	?	4%	18µM*	i	i	10%
CC(=O)Oc1ccc2nc(/C=C/c3ccccc3)oc(=O)c2c1	3.5µM*	?	0%	i	i	-10%
COCCN=C1NN=C(c2cc(C)n(CC3CCCO3)c2C)CS1 (stereo unspecified)	-18%	0%	-1%	i	35µM*	4%
CCOC(=O)Oc1ccc2c(c1)C(C)=CC(C)(C)N2C(=O)OCC	-12%	4%	15%	i	i	7%
Cc1ccc(C(=O)NC2CCCc3ccccc32)cc1[N+](=O)[O-] (stereo unspecified)	10µM*	-13%	7%	i	i	?
O=C(O)CSc1ncnc2sc3c(c12)CCC3	3%	?	2%	i	.	5%
CCCOc1ccc(N/C=C/C(=O)c2ccc(OC)c(OC)c2)cc1	6%	-3%	16%	i	i	-8%
Nc1ccc(N2CCN(c3ncc(C(F)(F)F)cc3Cl)CC2)c(C(F)(F)F)c1	20µM*	.	-57%	i	i	.
Cc1ccc(/C=C2\SC(N3CCCCC3)=NC2=O)cc1	10µM*	?	0%	i	i	-5%
Cc1ccc(-c2noc(-c3ccc(N4CCCCC4C)c([N+](=O)[O-])c3)n2)cc1 (stereo unspecified)	5%	.	.	i	i	.
C=C(C)C(=O)OCC(=O)NCc1ccccc1	-9%	16%	5%	i	i	-3%
SMILES	TDP-43 yeast inh	BCR signal inh	aSyn yeast inh	Abeta rescue	FUS yeast rescue	uPA surface inh
CCN(C(=O)CSc1nc2cc(C(F)(F)F)ccc2n1Cc1ccccc1)C1CCS(=O)(=O)C1 (stereo unspecified)	15%	?	11%	i	i	-5%
COCc1cc(=O)[nH]c(SCCS(=O)(=O)c2ccc(Cl)cc2Cl)n1	6.3µM*	0%	-15%	i	i	?
O=c1cc(-c2ccccc2)[nH]c2ccccc12	24%	11µM*	0%	i	i	-13%
Cc1cc(C)c(C(=O)OCC(=O)Nc2cccc(S(=O)(=O)N3CCCCC3)c2)c(C)c1	9%	-20%	15%	i	i	8.9µM*
CCOc1ccccc1NC(=O)CSc1ncc(S(=O)(=O)c2ccc(C)c(C)c2)c(N)n1	17%	.	.	i	32µM*	.
Cc1cc(NC(=O)Nc2ccc(Cl)c(Cl)c2)no1	2%	.	-1%	i	i	-2%
CCN(CC)S(=O)(=O)c1ccc(NC2CCN(Cc3ccccc3)CC2)nc1	-4%	5%	1%	i	i	-1%
CCN(Cc1ccccc1)S(=O)(=O)c1ccc(C(=O)N(CCCN(C)C)c2nc3cc(OC)ccc3s2)cc1	-7%	3%	5%	i	i	-7%
O=C(Nc1nc2ccc(Cl)cc2s1)C1CC1	26%	.	-11%	i	i	-9%
Nc1nc2cc(Cl)c(Br)cc2o1	20µM*	.	3%	i	.	4%
C[C@H](CO)N1C[C@H](C)[C@@H](CN(C)S(=O)(=O)c2ccc(Cl)cc2)Oc2ccc(NS(=O)(=O)c3ccccc3)cc2CC1=O	-17%	0%	0%	i	10µM*	-6%
CCNC(=S)NNC(=O)c1cc(-c2cccc(OCC)c2)nc2ccccc12	-10%	?	-2%	i	i	.
Cc1c(C(=O)N/N=C/c2ccc(Cl)cc2)[nH]c2ccc(Cl)cc12	6%	?	-9%	i	i	0.35µM*
O=C(OCc1cccc(Cl)c1)c1cc([N+](=O)[O-])ccc1N1CCOCC1	20µM*	-5%	4%	i	i	?
S=C(NCc1cccs1)Nc1ccc(Br)cc1Cl	35µM*	?	-11%	?	i	-13%
COc1ccc(/C=C(/C(=O)Nc2ccccc2C(=O)NC(C)C)c2ccccc2)cc1	20µM*	3%	-13%	i	i	1%
O=C(COC(=O)c1ccc([N+](=O)[O-])o1)Nc1ccc(N2CCOCC2)cc1	?	1%	-21%	i	i	-5%
C=CC[C@]12CC=CC(=O)[C@@]1(O)O[C@H](c1ccc(OC)c(OC)c1)[C@H]2C	30%	.	2%	i	i	7.9µM*
O=C(NC1CCCCCC1)c1ccc(S(=O)(=O)NCc2ccco2)cc1	-31%	?	-5%	i	?	.

Screening data from PubChem.
